Results on 7 molecules are retold here after PubChem BioAssay (NCATS).

The target of experiment [1] is Peroxisome proliferator-activated receptor gamma (Homo sapiens) (UniProt P37231). The experiment in a line: qHTS assay for small molecule antagonists of peroxisome proliferator-activated receptor gamma signaling (AID 588537; active = well fitted inhibition curve with a large enough effect in the signal ratio, with a control signal flat, not every such curve was filed as active; the % refers to the signal ratio;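 note: reporter cells co-stimulated with 50 nM rosiglitazone agonist during compound treatment; % of control where 0% means no effect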). In short, it runs like this:
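Fluorescence at 460 and 530 nm (405 nm excitation) reported beta-lactamase cleavage of CCF4 after 2 h room-temperature loading. HEK293 reporter cells in 1% charcoal/dextran-treated FBS had received compound and rosiglitazone for 16 h.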
For orientation: In qHTS, concentration-response curves come from the screen itself.

The target in experiment [2] is Vitamin D3 receptor (Homo sapiens) (UniProt P11473). Kind of experiment: qHTS assay for small molecule antagonists of vitamin D receptor signaling (AID 588541; calls by dose curve;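 note: receptor activated by calcitriol during compound treatment; series mostly up to about 77 µM; % is set by controls: 0 for no effect and ±100 for the full control effect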). In short, it runs like this: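 VDR-UAS-bla HEK293T cells in 2% charcoal-stripped FBS were stimulated with 1-alpha,25-dihydroxyvitamin D3 (3 nM final) plus compound for 16 h at 37 C. The beta-lactamase CCF4 readout was normalized to 50 nM agonist and DMSO, and Hill fits gave IC50.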
Chain of Vitamin D3 receptor (Homo sapiens) (P11473 whole entry, looked up): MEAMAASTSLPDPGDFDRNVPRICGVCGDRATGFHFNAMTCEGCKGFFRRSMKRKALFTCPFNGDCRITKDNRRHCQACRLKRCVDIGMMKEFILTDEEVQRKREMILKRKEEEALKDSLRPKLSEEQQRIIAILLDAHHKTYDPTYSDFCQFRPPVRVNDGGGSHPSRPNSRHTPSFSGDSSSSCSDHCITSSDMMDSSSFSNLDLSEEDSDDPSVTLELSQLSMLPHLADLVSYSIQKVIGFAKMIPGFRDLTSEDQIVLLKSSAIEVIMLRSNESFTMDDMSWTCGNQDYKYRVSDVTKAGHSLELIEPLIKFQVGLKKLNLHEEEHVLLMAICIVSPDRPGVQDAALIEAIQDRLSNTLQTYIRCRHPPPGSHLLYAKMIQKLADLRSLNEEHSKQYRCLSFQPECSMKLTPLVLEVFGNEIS

Experiment [3] shares this target. Kind of experiment: qHTS assay for small molecule agonists of vitamin D receptor signaling (AID 588543; calls by dose curve;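 note: 0% = DMSO basal and 100% = reference agonist control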). In short, it runs like this: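 GeneBLAzer VDR-UAS-bla HEK293T cells in 2% charcoal-stripped FBS medium were dosed with compound titrations for 16 h at 37 °C; CCF4 β-lactamase readout (405 nm ex, 460/530 nm em). EC50 and efficacy from Hill fits, normalized to 50 nM calcitriol (100%) and DMSO (0%).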

Experiment [4] in a line: qHTS assay for small molecule agonists of retinoid X receptor alpha signaling (AID 588544; calls by dose curve). The following applies: HEK293T RXRa-UAS-bla, beta-lactamase reporter, 18 h; 530 nm emission.
Experiment [5] deals with Retinoic acid receptor RXR-alpha (Homo sapiens) (UniProt P19793). The description is as above.
Chain of Retinoic acid receptor RXR-alpha (Homo sapiens) (P19793 whole entry, looked up): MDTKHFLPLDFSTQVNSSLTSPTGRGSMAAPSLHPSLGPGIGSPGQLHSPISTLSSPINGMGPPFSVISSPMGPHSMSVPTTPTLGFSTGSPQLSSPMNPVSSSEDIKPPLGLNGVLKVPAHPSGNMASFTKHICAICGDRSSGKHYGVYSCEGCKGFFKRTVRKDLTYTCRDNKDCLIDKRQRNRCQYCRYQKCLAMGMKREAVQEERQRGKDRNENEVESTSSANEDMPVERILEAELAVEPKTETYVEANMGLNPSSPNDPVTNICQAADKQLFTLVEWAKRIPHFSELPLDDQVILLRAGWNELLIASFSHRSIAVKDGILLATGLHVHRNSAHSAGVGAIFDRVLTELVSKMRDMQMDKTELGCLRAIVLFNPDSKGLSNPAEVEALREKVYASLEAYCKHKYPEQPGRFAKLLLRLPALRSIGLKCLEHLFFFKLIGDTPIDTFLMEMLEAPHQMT
The nature of experiment [6]: qHTS assay for small molecule antagonists of retinoid X receptor alpha signaling (AID 588546; active = well fitted inhibition curve with a large enough effect in the signal ratio, with a control signal flat, not every such curve was filed as active; the % refers to the signal ratio;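 note: cells stimulated with 9-cis-retinoic acid as agonist; % is set by controls: 0 for no effect and ±100 for the full control effect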). The following applies: HEK293T RXRa-UAS-bla, beta-lactamase ratio, antagonist mode; measured here: W530 green channel, cytotoxicity proxy. In short, it runs like this: (§1)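 Beta-lactamase reporter inhibition, read as CCF4 fluorescence ratio (ex 405, em 460/530 nm) after 2 h at RT. HEK293T UAS-bla cells, 2500/well, were stimulated with 9-cis-RA at 500 or 100 nM final alongside test compound for 18 h at 37 C.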

For experiment [7], the target named is Retinoic acid receptor RXR-alpha (Homo sapiens) (UniProt P19793). Described as above. The following applies: HEK293T RXRa-UAS-bla, beta-lactamase ratio, antagonist mode. In short, it runs like this: as §1
Experiment [8] has as its target Voltage-gated inwardly rectifying potassium channel KCNH2 (Homo sapiens) (UniProt Q12809). The experiment in a line: qHTS Assay for Small Molecule Inhibitors of the Human hERG Channel Activity (AID 588834).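 Note: top concentration of the series differs between compounds; % is set by controls: 0 for no effect and ±100 for the full control effect; lower thallium flux fluorescence means stronger hERG block; nearly all actives have a fitted effect of over 50% in size.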 In short, it runs like this: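 In hERG-transduced U2OS cells, dye-loaded for 1 hr at room temperature in dark, test compounds incubated 10 min at 37 °C before thallium stimulation. AC50 values derived by Hill modelling of concentration-response.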

The target in experiment [9] is Luciferin 4-monooxygenase (Photinus pyralis) (UniProt P08659). Kind of experiment: Biochemical firefly luciferase enzyme assay for NPC (AID 624030).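 Note: purified P. pyralis luciferase at 10 nM with luciferin and ATP substrate; series mostly up to about 59 µM; 0% = DMSO and -100% = full luciferase inhibition by PTC124 control; nearly all actives have a fitted effect of over 70% in size.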 In short, it runs like this: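 Purified P. pyralis luciferase at 10 nM in 50 mM Tris Acetate (final), luminescence read within 5 minutes of enzyme addition to compounds. Activity normalised to PTC124 versus DMSO; concentration-response curves classed by r2, magnitude and activity.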
Chain of Luciferin 4-monooxygenase (Photinus pyralis) (P08659 whole entry, looked up): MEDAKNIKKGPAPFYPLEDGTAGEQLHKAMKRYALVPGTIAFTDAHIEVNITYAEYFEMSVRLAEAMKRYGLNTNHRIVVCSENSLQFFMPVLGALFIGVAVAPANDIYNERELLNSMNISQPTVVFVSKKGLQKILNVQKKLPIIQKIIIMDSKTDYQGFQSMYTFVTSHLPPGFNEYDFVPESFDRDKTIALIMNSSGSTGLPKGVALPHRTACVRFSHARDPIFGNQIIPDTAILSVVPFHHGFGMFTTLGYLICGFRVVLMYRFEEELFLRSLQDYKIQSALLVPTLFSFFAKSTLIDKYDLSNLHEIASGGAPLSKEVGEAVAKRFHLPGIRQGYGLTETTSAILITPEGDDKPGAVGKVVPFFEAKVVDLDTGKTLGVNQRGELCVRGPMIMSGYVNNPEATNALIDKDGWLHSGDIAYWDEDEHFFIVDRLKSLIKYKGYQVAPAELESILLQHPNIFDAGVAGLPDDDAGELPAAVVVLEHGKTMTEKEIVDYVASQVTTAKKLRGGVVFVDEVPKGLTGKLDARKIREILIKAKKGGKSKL

Experiment [10] is described as follows: S16 Schwann cell viability assay (CellTiter-Glo assay) (AID 624031).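 Note: native untransfected S16 rat Schwann cells; series mostly up to about 58 µM; plate controls were DMSO-treated cells for no effect and cell-free wells for full effect; nearly all actives have a fitted effect of over 70% in size.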 In short, it runs like this: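 Rat S16 Schwann cells without reporter constructs received compound or DMSO for 24 h at 37 °C under 5% CO2. Cellular ATP was then quantified by CellTiter-Glo luminescence, with vehicle wells defined as 0% activity and cell-free wells as reference.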
In general terms: Cellular ATP, detected with luciferase, serves as a proxy for viable cell number.

Experiment [11] in a line: S16 Schwann cell PMP22 intronic element firefly luciferase assay (AID 624032). Note: nearly all actives have a fitted effect of over 30% in size. Note: potency is the fitted concentration of half-maximal effect. In short, it runs like this: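 Rat S16 Schwann cells stably carrying firefly luciferase driven by a PMP22 intronic element, in 10% FBS, treated 24 h at 37 C. ONE-Glo luminescence normalized to PTC124 control and DMSO (0%); curves classed by r2, magnitude and activity.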
A short description of experiment [12]: S16 Schwann cell PMP22 intronic element beta-lactamase assay (AID 624044; calls by dose curve;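 note: 0% = DMSO and -100% = potassium clavulanate positive control; nearly all actives have a fitted effect of over 15% in size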). In short, it runs like this: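 Beta-lactamase reporter under a PMP22 intronic regulatory element in stable S16 rat Schwann cells; 24 h compound exposure. 460 nm blue signal normalized between DMSO (0%) and potassium clavulanate, with 535 nm FRET tracking viability; curves classed by r2 and response.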

Experiment [13] in a line: qHTS of Trypanosoma Brucei Inhibitors: LOPAC Validation (AID 624147). Note: 0% is about no effect. In short, it runs like this: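 ADP (130 uM final) triggers the TbPYK reaction after compound addition; incubation is 45 min at room temperature. Kinase-Glo Plus is then added and luminescence imaged. Normalized data are fitted to concentration-effect curves.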
Experiment [14] has as its target Glucagon-like peptide 1 receptor (Homo sapiens) (UniProt P43220). Kind of experiment: qHTS of GLP-1 Receptor Agonists: LOPAC Validation (AID 624148).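 Note: 0% is about no effect; higher luminescence signal means agonism.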 In short, it runs like this:
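HEK293 cells stably co-expressing GLP-1R and a cAMP-responsive luciferase reporter, plated 12 hours before compound, then incubated 4-6 hr at 37 deg C. Luminescence read 12 min after detection reagent.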

A short description of experiment [15]: qHTS of Nrf2 Activators: LOPAC Validation (AID 624149). Note: 0% is about no effect. In short, it runs like this: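 Luciferase signal from ARE activation, read with Steady-Glo after 30 min at room temperature. Compounds were pin-transferred onto AREc32_Fluc cells (1000/well, OPTI-MEM/5% FBS, seeded overnight) and left 24 hr at 37 deg C.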
Experiment [16] can be described thus: HTS Assay for Allosteric Antagonists of the Human D2 Dopamine Receptor: Hit Validation in HTRF (AID 624455). Note: potency is the fitted concentration of half-maximal effect.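 Note: stable D1 dopamine receptor cell line scored for blocking the D1 response.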 In short, it runs like this: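 Inhibition of the D1-mediated response was measured by HTRF. Cells used were a line stably expressing the D1 dopamine receptor.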
Experiment [17] has as its target Glutaminase kidney isoform, mitochondrial (Homo sapiens) (UniProt O94925). The experiment in a line: qHTS for Inhibitors of Glutaminase (GLS): LOPAC Validation (AID 624146).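 Note: glutamate product detected by oxidase and peroxidase coupled Amplex red fluorescence gain; series mostly up to about 46 µM; % is set by controls: 0 for no effect and ±100 for the full control effect; nearly all actives have a fitted effect of over 60% in size.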 In short, it runs like this:
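hKGA in 45 mM KH2PO4 pH 8.2, 0.02% Tween-20 with pin-transferred compounds; 1 mM L-glutamine (stock) plus glutamate oxidase/HRP/Amplex Red coupling added. Fluorescence read initially and after 30 min at RT.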

Experiment [18] addresses Thyroid hormone receptor beta (Homo sapiens) (UniProt P10828). The experiment in a line: qHTS assay for small molecule agonists of thyroid hormone receptor beta signaling (AID 588545; calls by dose curve). In short, it runs like this: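 Agonist-mode beta-lactamase reporter assay, HEK 293 cells, 2% charcoal/dextran FBS; cells plated 4 hrs, compound 18 hrs at 37 C, CCF4 2 hrs RT. Normalized to 10 nM T3 (100%) and DMSO (0%); Hill fit gives EC50, efficacy.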

Experiment [19] shares this target. The experiment in a line: qHTS assay for small molecule antagonists of thyroid hormone receptor beta signaling (AID 588547; active = well fitted inhibition curve with a large enough effect in the signal ratio, with a control signal flat, not every such curve was filed as active; the % refers to the signal ratio;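 note: cells stimulated with 0.4 nM T3 agonist during compound exposure; series mostly up to about 77 µM; % is set by controls: 0 for no effect and ±100 for the full control effect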). The following applies: TR-UAS-bla HEK293, beta-lactamase ratio, antagonist mode, 18 h. In short, it runs like this:
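TR-UAS-bla GripTite HEK293 cells in 2% charcoal/dextran FBS medium; compounds 0.59 nM to 92 uM with T3 at 0.4nM final, 18 h at 37 C. Beta-lactamase read by CCF4 fluorescence (460/530 nm); Hill fits gave IC50 and efficacy.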

A short description of experiment [20]: Cytotoxicity counterscreen for NFkB agonists and antagonists (AID 624476).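 Note: cells exposed to compound for 48 hours; % is set by controls: 0 for no effect and ±100 for the full control effect.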

Where “and” joins values, the source holds several entries; their conditions need not be identical. Equal values may be shown once. Inconclusive results are not listed. Calls of active or inactive are those of the source. Unless noted, calls come from the whole dose curve; as a rule, active = well fitted curve in the direction sought with a large enough effect; inconclusive = small, poorly fitted or top-dose-only effect, or another doubt; inactive = no such curve, though single readings can be large; an effect the other way counts as inactive or inconclusive.

Chain of Peroxisome proliferator-activated receptor gamma (Homo sapiens) (P37231 whole entry, looked up): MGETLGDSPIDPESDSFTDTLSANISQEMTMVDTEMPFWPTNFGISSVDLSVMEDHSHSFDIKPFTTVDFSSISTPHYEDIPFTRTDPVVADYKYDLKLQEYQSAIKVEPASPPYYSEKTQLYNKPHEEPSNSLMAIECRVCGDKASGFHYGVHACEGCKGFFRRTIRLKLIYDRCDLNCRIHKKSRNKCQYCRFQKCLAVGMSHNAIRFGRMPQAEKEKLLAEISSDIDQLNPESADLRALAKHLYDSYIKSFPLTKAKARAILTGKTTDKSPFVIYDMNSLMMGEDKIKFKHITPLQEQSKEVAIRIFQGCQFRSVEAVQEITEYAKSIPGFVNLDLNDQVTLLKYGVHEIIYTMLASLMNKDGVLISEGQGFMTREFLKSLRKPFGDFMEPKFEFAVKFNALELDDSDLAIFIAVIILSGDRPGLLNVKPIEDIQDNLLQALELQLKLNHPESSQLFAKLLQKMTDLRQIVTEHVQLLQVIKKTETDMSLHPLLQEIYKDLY
Chain of Voltage-gated inwardly rectifying potassium channel KCNH2 (Homo sapiens) (Q12809 whole entry, looked up): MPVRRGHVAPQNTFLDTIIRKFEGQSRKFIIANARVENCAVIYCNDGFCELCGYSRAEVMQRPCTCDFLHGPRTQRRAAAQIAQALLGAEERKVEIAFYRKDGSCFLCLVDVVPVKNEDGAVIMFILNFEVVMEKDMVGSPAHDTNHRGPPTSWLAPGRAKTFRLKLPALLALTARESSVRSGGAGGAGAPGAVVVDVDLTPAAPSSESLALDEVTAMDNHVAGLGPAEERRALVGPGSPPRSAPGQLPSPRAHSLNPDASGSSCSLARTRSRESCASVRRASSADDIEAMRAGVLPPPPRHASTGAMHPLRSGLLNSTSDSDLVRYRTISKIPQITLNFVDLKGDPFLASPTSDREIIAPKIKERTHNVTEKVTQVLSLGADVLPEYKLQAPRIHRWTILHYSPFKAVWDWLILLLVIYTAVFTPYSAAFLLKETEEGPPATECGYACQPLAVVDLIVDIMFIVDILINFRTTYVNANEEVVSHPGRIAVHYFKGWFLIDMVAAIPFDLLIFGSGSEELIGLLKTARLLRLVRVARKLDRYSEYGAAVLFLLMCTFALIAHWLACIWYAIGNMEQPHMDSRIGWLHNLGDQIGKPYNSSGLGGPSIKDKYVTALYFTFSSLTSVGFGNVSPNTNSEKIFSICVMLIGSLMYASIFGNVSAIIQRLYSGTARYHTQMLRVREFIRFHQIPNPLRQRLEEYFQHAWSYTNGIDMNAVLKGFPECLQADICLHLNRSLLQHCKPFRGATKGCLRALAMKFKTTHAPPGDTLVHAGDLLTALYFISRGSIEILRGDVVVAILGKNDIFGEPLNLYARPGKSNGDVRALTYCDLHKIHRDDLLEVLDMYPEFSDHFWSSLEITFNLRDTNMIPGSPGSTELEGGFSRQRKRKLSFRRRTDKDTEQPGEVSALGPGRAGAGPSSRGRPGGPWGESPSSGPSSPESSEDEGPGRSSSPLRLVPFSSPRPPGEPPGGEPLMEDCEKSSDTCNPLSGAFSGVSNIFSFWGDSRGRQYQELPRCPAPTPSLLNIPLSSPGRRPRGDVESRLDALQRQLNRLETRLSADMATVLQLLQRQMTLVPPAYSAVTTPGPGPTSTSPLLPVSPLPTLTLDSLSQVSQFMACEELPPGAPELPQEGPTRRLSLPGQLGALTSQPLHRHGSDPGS
Chain of Glucagon-like peptide 1 receptor (Homo sapiens) (P43220 whole entry, looked up): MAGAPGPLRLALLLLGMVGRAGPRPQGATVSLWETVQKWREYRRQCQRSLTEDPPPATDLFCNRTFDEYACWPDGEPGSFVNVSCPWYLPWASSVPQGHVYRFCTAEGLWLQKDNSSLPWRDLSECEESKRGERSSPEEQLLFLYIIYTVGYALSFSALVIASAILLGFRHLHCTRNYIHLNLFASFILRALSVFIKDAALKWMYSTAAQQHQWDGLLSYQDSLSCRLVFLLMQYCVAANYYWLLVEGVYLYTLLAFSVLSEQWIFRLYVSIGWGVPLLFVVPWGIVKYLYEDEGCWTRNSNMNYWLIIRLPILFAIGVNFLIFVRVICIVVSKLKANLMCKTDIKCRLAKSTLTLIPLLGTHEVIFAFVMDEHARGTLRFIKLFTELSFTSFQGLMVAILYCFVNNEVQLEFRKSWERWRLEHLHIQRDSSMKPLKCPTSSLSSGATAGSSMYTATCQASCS
Chain of Thyroid hormone receptor beta (Homo sapiens) (P10828 whole entry, looked up): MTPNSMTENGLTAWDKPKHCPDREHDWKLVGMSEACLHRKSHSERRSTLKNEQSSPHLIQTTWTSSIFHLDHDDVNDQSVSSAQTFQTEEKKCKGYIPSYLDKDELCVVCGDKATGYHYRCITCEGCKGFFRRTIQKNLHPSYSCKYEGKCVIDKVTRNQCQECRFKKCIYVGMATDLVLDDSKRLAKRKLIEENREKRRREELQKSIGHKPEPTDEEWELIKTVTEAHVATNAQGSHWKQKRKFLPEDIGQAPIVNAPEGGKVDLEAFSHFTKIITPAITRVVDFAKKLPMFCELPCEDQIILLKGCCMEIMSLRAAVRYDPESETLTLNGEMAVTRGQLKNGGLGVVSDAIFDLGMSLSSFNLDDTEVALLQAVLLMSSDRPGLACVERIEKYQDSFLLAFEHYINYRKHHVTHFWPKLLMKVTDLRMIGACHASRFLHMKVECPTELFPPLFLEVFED
Chain of Glutaminase kidney isoform, mitochondrial (Homo sapiens) (O94925 whole entry, looked up, canonical isoform): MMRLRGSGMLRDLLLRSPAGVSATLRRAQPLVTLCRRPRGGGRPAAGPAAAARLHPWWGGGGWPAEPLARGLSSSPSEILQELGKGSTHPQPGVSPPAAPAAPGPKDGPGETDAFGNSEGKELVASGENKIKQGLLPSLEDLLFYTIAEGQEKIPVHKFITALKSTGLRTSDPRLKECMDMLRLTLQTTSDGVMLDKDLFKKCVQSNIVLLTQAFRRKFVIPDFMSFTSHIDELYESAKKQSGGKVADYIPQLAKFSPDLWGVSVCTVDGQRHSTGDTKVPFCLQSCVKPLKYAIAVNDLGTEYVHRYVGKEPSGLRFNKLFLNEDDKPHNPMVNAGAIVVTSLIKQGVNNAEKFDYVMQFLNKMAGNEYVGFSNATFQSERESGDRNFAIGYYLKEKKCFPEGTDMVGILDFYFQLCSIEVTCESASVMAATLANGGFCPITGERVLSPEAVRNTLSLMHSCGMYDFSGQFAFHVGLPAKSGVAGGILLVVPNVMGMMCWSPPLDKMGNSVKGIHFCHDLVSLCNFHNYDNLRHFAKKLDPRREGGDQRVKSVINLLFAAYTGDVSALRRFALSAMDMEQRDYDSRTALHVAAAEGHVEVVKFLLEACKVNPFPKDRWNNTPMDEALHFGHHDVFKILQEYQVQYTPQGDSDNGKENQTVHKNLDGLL

With `CC(=O)Oc1ccccc1C(=O)O`, the molecule was classed as inactive in experiment [1], in experiment [2], in [3], in experiment [5], in experiment [12] and in [13]. Moreover, the molecule was classed as inactive in [14] and in experiment [15]. Further, the max response in experiment [4] is -11.8% and -6.8%; in experiment [6], -4.43% and -6.93%; in experiment [7], 7.17% (inactive) and 4.37% (inactive). Moreover, the Potency result in experiment [8], in experiment [9], in experiment [10], in experiment [11] and in experiment [16] was “inactive” each time.
Take `N=c1nc(N2CCCCC2)cc(N)n1O`: the Potency entry in [8], in [9], in experiment [10], in experiment [11] and in [16] was “inactive” each time. Besides, the call in experiment [12], in [17], in experiment [13], in experiment [14] and in [15] was inactive.
For the molecule `O=c1[nH]cnc2[nH]ncc12`, the call in experiment [1], in experiment [2], in experiment [3], in experiment [5], in experiment [18] and in experiment [13] was inactive. Also, the result in experiment [14] and in experiment [15] was inactive. Moreover, the max response in [4] is -0.239%; in experiment [6] it was -6.19%; in experiment [7], -1.1% (inactive). Moreover, the activity change % (negative = inhibition) in experiment [19] was 5.35% (inactive). Besides, the Potency result in experiment [8], in [9], in experiment [10], in experiment [11] and in experiment [16] was “inactive” throughout.
Consider `N#Cc1ccc(C(c2ccc(C#N)cc2)n2cncn2)cc1`, for which the Potency result in experiment [8], in [9], in experiment [10], in [11] and in [20] was “inactive” throughout. The molecule was called inactive in experiment [12].
On to `CC(C[N+](C)(C)C)OC(N)=O` (configuration not stated), for which the Potency result in [8], in experiment [9], in [10], in experiment [11] and in experiment [16] was “inactive” each time. For the same molecule, the outcome in experiment [13], in experiment [14] and in experiment [15] was inactive.
In the case of `NC(=O)c1cnccn1`, the molecule was classed as inactive in experiment [1], in [2], in [3], in experiment [5], in [13] and in experiment [14]. For the same molecule, in experiment [15], the molecule was classed as inactive. Besides, the max response is -9.81% in experiment [4], -6.21% in experiment [6] and 6.87% (inactive) in experiment [7]. Moreover, the Potency entry in [8], in experiment [9], in [10], in [11] and in [16] was “inactive” in each case.
With `NC[C@H](O)c1ccc(O)c(O)c1`, the call in experiment [1], in experiment [5], in experiment [18], in experiment [12], in experiment [13] and in experiment [15] was inactive. The max response in [4] was -17.2%; in experiment [6], -24.3%; in experiment [7], -6.6% (inactive). Moreover, the activity change % (negative = inhibition) in experiment [19] is 13.6% (inactive). Further, the Potency entry in experiment [8], in experiment [9] and in experiment [10] was “inactive” in each case. In addition, the Potency was 9.07 µM (active) in [11] and 0.291 µM (active) in experiment [16].
